Measurements taken from PubChem BioAssay AID1645838 (ICCB-Longwood Screening Facility, Harvard Medical School, 2021).
Values joined by “and” are separate entries in the source; they are usually repeats but may differ in a detail not shown here. Identical values can stand only once. In all, about 2,000 compounds went through this assay and about 100 (5%) were called active. Cut-off read from the data, not from the text of the source: active = z-score above about 2; inactive = the rest. The full list was thinned out, with actives kept by preference.

Assay: supercomplex reporter luminescence per Hoechst cell count – Hoechst nuclei count (AID 1645838);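 note: control cybrid cells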;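 for z-score: higher means more mitochondrial supercomplex formation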
Conditions: Cells, luminescence/Hoechst cell count ratio; for z-score: stronger effect = higher value; for cell count: measured here: cell number, Hoechst nuclei count
[1] = library stock concentration (final well concentration not given) 80 uM
[2] = library stock concentration (final well concentration not given) 400 uM
[3] = library stock concentration (final well concentration not given) 2 mM
[4] = library stock concentration (final well concentration not given) 10 mM
[5] = library stock concentration (final well concentration not given) 46 uM
[6] = library stock concentration (final well concentration not given) 278 uM
[7] = library stock concentration (final well concentration not given) 1.67 mM

CC1CN(CC(=O)Nc2ccc3c(c2)Cc2cccc(-c4cc(=O)cc(N5CCOCC5)o4)c2S3)CC(C)O1 (stereo not given)
z-score [1]: -0.376 (inactive) | z-score [2]: -0.656 (inactive) | z-score [3]: 0.69 (inactive) | z-score [4]: 4.45 (active) | cell count [1]: 6150 | cell count [2]: 6090 | cell count [3]: 4680 | cell count [4]: 1840

O=c1cc(-c2cccc3c2Sc2ccccc2S3)oc(N2CCOCC2)c1
z-score [5]: -0.163 (inactive) | z-score [1]: -0.486 (inactive) | z-score [6]: -0.0765 (inactive) | z-score [2]: -0.335 (inactive) | z-score [7]: -0.27 (inactive) | z-score [3]: -0.523 (inactive) | z-score [4]: 0.302 (inactive) and 0.32 (inactive) | cell count [5]: 6030 | cell count [1]: 4590 | cell count [6]: 5590 | cell count [2]: 4700 | cell count [7]: 5740 | cell count [3]: 4720 | cell count [4]: 3610 and 4370

CCCCCCCCCCCCCCCCCCCCCC(=O)NCCO
z-score: 0.434 (inactive) | cell count: 5500

O=C(O)CCC/C=C\C[C@H]1[C@@H](/C=C/[C@@H](O)CCc2ccccc2)[C@H](O)C[C@@H]1O
z-score: -0.319 (inactive) | cell count: 5160

CCCCCC(=O)Nc1c(C)cc(Br)cc1C
z-score [1]: 0.207 (inactive) | z-score [2]: 0.413 (inactive) | z-score [3]: -0.729 (inactive) | z-score [4]: -0.28 (inactive) | cell count [1]: 4910 | cell count [2]: 4850 | cell count [3]: 5330 | cell count [4]: 4660

O=C(CCCCc1ccccc1)C(F)(F)C(F)(F)F
z-score: -0.184 (inactive) | cell count: 5310

CC(=O)N[C@@H](CSC/C=C(\C)CC/C=C(\C)CC/C=C(\C)CCC=C(C)C)C(=O)O
z-score: 1.41 (inactive) | cell count: 5420

NC(=O)c1cnc(NCCc2ccc(O)c(Cl)c2)nc1NCc1ccccc1
outcome (library stock 10 mM): inactive; censored for cell count | z-score [5]: -1.13 (inactive) | z-score [6]: -0.967 (inactive) | z-score [7]: 6.17 (active) | cell count [5]: 7430 | cell count [6]: 6770 | cell count [7]: 1590

Cn1cnc2c(NCc3ccccc3)nc(NCCO)nc21
z-score: 0.158 (inactive) | cell count: 4830

CCC(CO)Nc1nc(NCc2ccccc2)c2ncn(C(C)C)c2n1 (stereo not given)
z-score [1]: -0.719 (inactive) | z-score [2]: -0.53 (inactive) | z-score [3]: -0.509 (inactive) | z-score [4]: 0.143 (inactive) | cell count [1]: 5300 | cell count [2]: 4780 | cell count [3]: 4590 | cell count [4]: 3210

CC(O)C(O)C1CNc2nc(N)[nH]c(=O)c2N1 (stereo not given)
outcome (library stock 10 mM): inactive; censored for cell count | z-score [1]: -0.395 (inactive) | z-score [2]: -0.667 (inactive) | z-score [3]: -0.491 (inactive) | cell count [1]: 5380 | cell count [2]: 5520 | cell count [3]: 4750

C#C[C@]1(O)CC[C@@H]2[C@@H]3CCc4cc(O)ccc4[C@@H]3CC[C@@]21C
z-score [1]: -0.386 (inactive) | z-score [2]: -0.396 (inactive) | z-score [3]: -0.217 (inactive) | z-score [4]: -0.397 (inactive) | cell count [1]: 5910 | cell count [2]: 5660 | cell count [3]: 5810 | cell count [4]: 5370

C[C@H](CCCO)[C@H]1CC[C@H]2[C@@H]3[C@H](O)C[C@H]4C[C@H](O)CC[C@]4(C)[C@H]3C[C@H](O)[C@]12C
z-score: -0.0135 (inactive) | cell count: 5570

CC(=NNC(=O)c1cccc(S(=O)(=O)N2CCOCC2)c1)c1cc(Cl)ccc1O
outcome (library stock 278 µM): inactive; censored for cell count | z-score [5]: -0.349 (inactive) | z-score [7]: 3.11 (active) | z-score [4]: 3.02 (active) | cell count [5]: 7290 | cell count [7]: 2520 | cell count [4]: 1770

O=C(O)c1cccc(S(=O)(=O)N2CCc3ccccc3C2)c1
z-score [1]: -0.371 (inactive) | z-score [2]: 0.24 (inactive) | z-score [3]: -0.13 (inactive) | z-score [4]: 0.0481 (inactive) | cell count [1]: 5540 | cell count [2]: 4830 | cell count [3]: 5230 | cell count [4]: 4980

O=C(Nc1cccc(Br)c1)c1cccc(S(=O)(=O)N2CCCCCC2)c1
z-score [5]: -0.0641 (inactive) | z-score [6]: 0.273 (inactive) | z-score [7]: 0.0446 (inactive) | z-score [4]: -0.0353 (inactive) | cell count [5]: 6460 | cell count [6]: 6210 | cell count [7]: 6270 | cell count [4]: 5890

O=C(O)CCCCCC[C@@H]1[C@@H](CC[C@@H](O)CCc2cccc(C(F)(F)F)c2)[C@H](O)C[C@@H]1O
z-score: -0.0245 (inactive) | cell count: 4710

COc1ccc(-c2nc3cc(F)ccc3s2)cc1OC
z-score: -0.706 (inactive) | cell count: 5090

COc1ccc(/C=C/C(=O)Nc2c(O)cccc2C(=O)O)cc1OC
z-score: -0.476 (inactive) | cell count: 5390

O=C(O)/C=C/c1ccc(O)c(O)c1
z-score: -0.483 (inactive) | cell count: 5860

O=C(/C=C/c1cccc(C(=O)NO)c1)NO
z-score: 3.39 (active) | cell count: 4470

CCCCCCCCCC(=O)N[C@@H](CN1CCOCC1)[C@@H](O)c1ccccc1
z-score: 0.0636 (inactive) | cell count: 5620

COC1CC2CCC(C)C(O)(O2)C(=O)C(=O)N2CCCCC2C(=O)OC(C(C)CC2CCC(O)C(OC)C2)CC(=O)C(C)C=C(C)C(O)C(OC)C(=O)C(C)CC(C)C=CC=CC=C1C (stereo not given)
z-score [1]: 0.756 (inactive) | z-score [2]: 0.731 (inactive) | z-score [3]: 1.2 (inactive) | z-score [4]: 1.21 (inactive) | cell count [1]: 2980 | cell count [2]: 3130 | cell count [3]: 2660 | cell count [4]: 2720

CO[C@H]1C[C@@H]2CC[C@@H](C)[C@@](O)(O2)C(=O)C(=O)N2CCCC[C@H]2C(=O)O[C@H]([C@@H](C)C[C@@H]2CC[C@@H](O)[C@H](OC)C2)CC(=O)[C@H](C)/C=C(\C)[C@@H](O)[C@@H](OC)C(=O)[C@H](C)C[C@H](C)/C=C/C=C/C=C/1C
z-score: 2.24 (active) | cell count: 4010

COC1C[C@@H]2CCC(C)[C@@](O)(O2)C(=O)C(=O)N2CCCC[C@@H]2C(=O)O[C@@H](C(C)CC2CCC(n3cnnn3)C(OC)C2)CC(=O)C(C)C=C(C)C(O)C(OC)C(=O)C(C)CC(C)C=CC=CC=C1C (stereo not given in full)
z-score [1]: 0.366 (inactive) | z-score [2]: 0.334 (inactive) | z-score [3]: 0.739 (inactive) | z-score [4]: 1.14 (inactive) | cell count [1]: 4410 | cell count [2]: 4360 | cell count [3]: 4240 | cell count [4]: 3590
